This is a sample that favours compounds with a hit; in the whole collection about 1% have one here.
LANA-H2B inh – blocks KSHV LANA binding to histone H2A/H2B; Q9QR71; cell-free LANA-H2A/H2B peptide, fluorescence polarization; inhibition, % (no concentration beside the values); 320,000 compounds, 0.6% hits; in the data active means inhibition mostly above about 10%, no sharp cut-off; inactive means mostly below about 6.7%
Target sequence (Q9QR71 whole entry, looked up): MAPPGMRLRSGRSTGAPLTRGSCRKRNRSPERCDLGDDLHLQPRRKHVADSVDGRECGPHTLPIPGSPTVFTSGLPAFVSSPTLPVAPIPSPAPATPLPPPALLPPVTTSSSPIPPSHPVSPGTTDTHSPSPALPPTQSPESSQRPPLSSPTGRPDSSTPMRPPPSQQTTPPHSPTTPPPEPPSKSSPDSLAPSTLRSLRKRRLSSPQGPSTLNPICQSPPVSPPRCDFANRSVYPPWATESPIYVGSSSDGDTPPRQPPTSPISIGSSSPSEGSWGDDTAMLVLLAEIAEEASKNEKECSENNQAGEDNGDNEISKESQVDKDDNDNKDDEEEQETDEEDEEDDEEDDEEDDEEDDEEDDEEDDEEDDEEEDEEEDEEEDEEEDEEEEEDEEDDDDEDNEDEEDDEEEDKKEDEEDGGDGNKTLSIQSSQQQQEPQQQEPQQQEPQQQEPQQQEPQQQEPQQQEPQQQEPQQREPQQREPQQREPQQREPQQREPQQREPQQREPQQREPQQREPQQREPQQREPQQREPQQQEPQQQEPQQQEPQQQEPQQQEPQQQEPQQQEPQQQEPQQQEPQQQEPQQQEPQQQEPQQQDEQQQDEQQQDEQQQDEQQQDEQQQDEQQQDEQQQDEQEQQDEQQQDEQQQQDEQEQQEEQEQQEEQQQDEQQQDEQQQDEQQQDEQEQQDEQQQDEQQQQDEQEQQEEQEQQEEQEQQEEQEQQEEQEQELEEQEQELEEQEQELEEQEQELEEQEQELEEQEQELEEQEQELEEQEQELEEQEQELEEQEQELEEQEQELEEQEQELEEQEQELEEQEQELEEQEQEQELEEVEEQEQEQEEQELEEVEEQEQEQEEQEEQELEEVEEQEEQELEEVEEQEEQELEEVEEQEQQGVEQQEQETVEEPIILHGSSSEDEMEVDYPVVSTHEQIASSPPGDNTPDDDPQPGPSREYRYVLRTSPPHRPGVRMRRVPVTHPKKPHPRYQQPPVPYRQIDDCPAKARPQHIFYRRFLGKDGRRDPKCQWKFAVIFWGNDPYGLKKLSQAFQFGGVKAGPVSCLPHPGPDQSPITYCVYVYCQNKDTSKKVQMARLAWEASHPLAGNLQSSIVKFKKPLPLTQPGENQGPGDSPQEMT
cardiac RTF act – increases calcium sensitivity of human cardiac regulated thin filaments. AID 493008. 340,000 compounds, 0.24% hits. P19429+P45379. activation, % at 7.2 µM. IANBD-labeled TnC RTF fluorescence at EC20 calcium; 0% EC20 calcium, 100% full calcium;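 active means activation above the mean over all tested compounds plus 3 SD, cut at about 30% in these data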;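 further: rise in fluorescence read as greater calcium sensitivity of cardiac thin filaments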
Keap1 Nrf2 FP – Keap1-Nrf2 (human) interaction inhibition | Q14145 | Keap1 Kelch-Nrf2 peptide fluorescence polarization, 1536-well | inhibition, % at 9.4 µM | 340,000 compounds, 0.15% hits | AID 504523; in the data active means inhibition above about 12%;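 further: human Keap1 Kelch domain with fluorescein labeled Nrf2 9mer peptide probe; higher means more block of Keap1 binding to Nrf2 peptide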
RTF Ca sens inh – cardiac RTF calcium desensitization; IANBD-labeled cardiac RTF, Ca2+ fluorescence; inhibition, % at 7.15 µM; 340,000 compounds, 0.12% hits; AID 493244;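 active means inhibition above the mean inhibition of all tested compounds plus 3 SD, cut at about 17% in these data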;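 further: assay run at fixed EC70 calcium of 1.6 mM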
LANA DNA inh – blocks KSHV LANA C-terminal domain binding to DNA; MBP-C-LANA/FAM-LBS DNA binding, fluorescence polarization; inhibition, % at 9 µM; 340,000 compounds, 0.078% hits;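 active means highest replicate inhibition at or above 60% at 9 µM, even if other replicates fall short; inactive means all replicates below 60% inhibition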
Each line names hits and unclear results; the compound was inactive in the other large screens; ! = not confirmed by another sample.

CCn1c(O)c(C=Nc2ccc(N3CCOCC3)cc2)c(=O)n(CC)c1=S	cardiac RTF act 130
CCn1c(O)c(C=Nc2ccc(N3CCOCC3)c(Br)c2)c(=O)n(CC)c1=S	none
CCOc1cc(C=C2C(=O)NC(=S)NC2=O)ccc1O	Keap1 Nrf2 FP 12 (no result: LANA-H2B inh)
CCOC(=O)C1CCCN(c2ccc([N+](=O)[O-])c3nonc23)C1 (configuration not stated)	cardiac RTF act 393, LANA DNA inh 90 (no result: LANA-H2B inh)
O=C(NCc1ccc(C(=O)N2CCC3(CC2)OCCO3)cc1)c1ccc2c(c1)OCO2	none
O=c1[nH]c(=O)n(-c2ccccc2)c(O)c1/C=C/C=Nc1ccccc1	cardiac RTF act 78
O=C(c1ccc2c(=O)n(Cc3ccc4c(c3)OCO4)c(=S)[nH]c2c1)N1CCC2(CC1)OCCO2	LANA-H2B inh 57
CCOC(=O)C1(c2ccccc2)CCN(CCc2ccc(NC(=O)CCC(=O)O)cc2)CC1	none (no result: LANA-H2B inh)
CN1Cc2c(c(C#N)c(N)n(C)c2=S)CC1(C)C	cardiac RTF act 50, Keap1 Nrf2 FP 16
COc1ccc(-n2c(O)c(/C=C/C=Nc3ccccc3)c(=O)[nH]c2=O)cc1	cardiac RTF act 202
CC(C)CC(C)N (configuration not stated)	LANA-H2B inh 45
COc1cccc(C2CCN(CC(=O)Nc3cc(Cl)ccc3OC)CC2O)c1 (configuration not stated)	none
O=c1[nH]c(=O)n(C2CCCCC2)c(O)c1C=Nc1ccc(N2CCOCC2)cc1	LANA DNA inh 198
CC(C)[C@H]1C(=O)N2CCC[C@H]2[C@]2(O)O[C@](NC(=O)[C@@H]3C=C4c5cccc6[nH]cc(c56)C[C@H]4N(C)C3)(C(C)C)C(=O)N12	LANA-H2B inh 11, Keap1 Nrf2 FP 15
N#CC1c2ccccc2-n2nncc2CN1S(=O)(=O)c1cc(Cl)cc(Cl)c1 (configuration not stated)	none (no result: LANA-H2B inh)
CCOC(=O)C1=C(N)Oc2cc(C)oc(=O)c2C12C(=O)N1c3c(cccc32)C(C)=CC1(C)C (configuration not stated)	none
COc1ccccc1Cn1c(SCC(=O)C(C)(C)C)nc2cc(C(=O)N3CCC4(CC3)OCCO4)ccc2c1=O	LANA-H2B inh 12 (no result: cardiac RTF act, Keap1 Nrf2 FP, RTF Ca sens inh, LANA DNA inh)
O=c1[nH]c(=O)n(-c2ccc(Br)cc2)c(O)c1C=NCCN1CCCCC1	none
CC(C)[C@@]1(NC(=O)[C@@H]2C[C@@H]3c4cccc5[nH]cc(c45)C[C@H]3N(C)C2)O[C@@]2(O)[C@@H]3CCCN3C(=O)[C@H](Cc3ccccc3)N2C1=O	LANA-H2B inh 16
CCOC(=O)Cn1cc([N+](=O)[O-])nc1[N+](=O)[O-]	none
CC(=O)NCC(=O)Nc1ccc(Br)cc1C(=O)c1ccccc1	none
O=C1NC(=O)C(=Cc2ccc(N3CCOCC3)o2)C(=O)N1	cardiac RTF act 47
CNCC(C)c1ccccc1 (configuration not stated)	none
C=CCn1c(O)c(/C=C/C=Nc2ccccc2)c(=O)[nH]c1=O	none
CC(C)C[C@H]1C(=O)N2CCCC2[C@]2(O)O[C@](NC(=O)[C@@H]3C=C4c5cccc6[nH]cc(c56)CC4N(C)C3)(C(C)C)C(=O)N12 (some centres not stated)	LANA-H2B inh 21!, cardiac RTF act 31, Keap1 Nrf2 FP 16
COc1ccc(CC2(CCc3ccncc3)C(=O)NC(=O)NC2=O)cc1OC	none
CC1CCC(N2CCN(C(=O)COc3ccccc3)CC2)CC1 (configuration not stated)	none
CN1CCN(c2ccc(C(F)(F)F)cc2N)CC1	none
CC(=O)Nc1cc(C(=O)N2CCC3(CC2)OCCO3)ccc1Sc1ccc(F)cc1	LANA-H2B inh 29
N#CC(=C(O)c1ccc(S(=O)(=O)N(CCCl)CCCl)cc1)c1nc2ccccc2[nH]1	none (no result: LANA-H2B inh)
O=c1[nH]c(=O)n(C2CCCCC2)c(O)c1/C=C/C=Nc1ccccc1	cardiac RTF act 55
COc1ccc(S(=O)(=O)N2Cc3cnnn3-c3ccccc3C2C#N)cc1 (configuration not stated)	none (no result: LANA-H2B inh)
O=C1NC(=O)N(c2ccc3c(c2)OCO3)C(=O)/C1=C/c1ccc(N2CCCCC2)o1	cardiac RTF act 78
N#CCCn1cc(C(=O)NCc2ccccc2)c(-c2ccccc2)n1	none
Cc1cc(C)cc(N2C(=O)/C(=C\c3ccc(N4CCN(C)CC4)o3)C(=O)NC2=S)c1	none (no result: cardiac RTF act, Keap1 Nrf2 FP, RTF Ca sens inh, LANA DNA inh)
Cc1c(NP(=S)(C(C)(C)C)C(C)(C)C)c(=O)n(-c2ccccc2)n1C	none
C[C@]12CCC(=O)C=C1CC[C@@H]1C2CC[C@]2(C)C(=O)CCC12 (some centres not stated)	none
CC(Cc1ccccc1)N1C(=O)c2ccccc2C1=O (configuration not stated)	none
COC1C(C)OC(OC2CC(C)(O)Cc3cc4c(c(O)c32)C(=O)c2c(O)cc3c(c2C4=O)OC2OC3(C)C(O)C(N(C)C)C2O)C(OC)C1(C)OC (configuration not stated)	cardiac RTF act 678 (no result: LANA-H2B inh)
CN1C[C@H](CO)C=C2c3cccc4[nH]cc(c34)C[C@H]21	none
CC(=O)Nc1cc(C(=O)N2CCC3(CC2)OCCO3)ccc1Sc1ccc(C)cc1	none
CC(C)[C@H]1C(=O)O[C@H](C(C)C)C(=O)N(C)[C@@H](C(C)C)C(=O)O[C@H](C(C)C)C(=O)N(C)[C@@H](C(C)C)C(=O)O[C@H](C(C)C)C(=O)N1C	none
CCOc1cc2c(cc1OCC)-n1cccc1C(c1ccc(OC)c(O)c1)NC2 (configuration not stated)	none
Nc1cc(Cl)cc(C(=O)O)c1Cl	LANA-H2B inh 38
CN1CCN(c2cn[nH]c(=O)c2Cl)CC1	none
O=c1[nH]c2ccccc2c(=O)n1-c1ccc(Cl)cc1Cl	none
CCN1/C(=C\C=C\C2=[N+](CC)c3ccccc3C2(C)C)C(C)(C)c2ccccc21	cardiac RTF act 895
CCC1(C)OC(c2ccccc2)=C/C(=C/C=C2C(=O)NC(=O)NC2=O)O1 (configuration not stated)	cardiac RTF act 123 (no result: LANA-H2B inh)
CCOC(=O)C1=C(N)Oc2cc(C)oc(=O)c2C12C(=O)N1c3c(cccc32)C(C)CC1(C)C (configuration not stated)	LANA-H2B inh 33
CCOCCCn1c(N)c(C(=O)Nc2sc3c(c2C(=O)OC)CCCC3)c2nc3ccccc3nc21	cardiac RTF act 52
C=CCN1C(=O)/C(=C/c2ccc(N3CCOCC3)o2)C(=O)NC1=S	cardiac RTF act 66
COc1ccc(C(=O)N2CCC3(CC2)OCCO3)cc1	none
Cc1ccccc1-n1c(O)c(C(c2ccncc2)c2c(O)n(-c3ccccc3C)c(=O)[nH]c2=O)c(=O)[nH]c1=O	none
Cc1ccc(-n2c(O)c(/C=C/C=Nc3ccccc3)c(=O)[nH]c2=O)cc1	cardiac RTF act 39
C[C@]12CCC(=O)C=C1CC[C@@H]1[C@@H]2CC[C@]2(C)C(=O)CC[C@@H]12	LANA-H2B inh 16!

Source: PubChem BioAssay
